Measurements published in paper PMC5540273 (PLoS ONE, 2017).
Several values for one entry are separate records, joined by “and”; a condition that tells them apart may be missing. Equal entries are not always repeated. Where two headings read alike, the source gives them in different places.

How the values were obtained:
PKMYT1 = conditions: concentration: 1 μM, replicates: in singlicate, n = 1
PKN1 = conditions: concentration: 1 μM, replicates: in singlicate, n = 1
PKN2 = conditions: concentration: 1 μM, replicates: in singlicate, n = 1
PLK1 = conditions: n = 1
PLK2 = conditions: concentration: 1 μM, replicates: in singlicate, n = 1
PLK3 = conditions: concentration: 1 μM, replicates: in singlicate; n = 1
PLK4 = conditions: concentration: 1 μM, replicates: in singlicate, n = 1
PRKCD = conditions: concentration: 1 μM, replicates: in singlicate, n = 1
PRKCE = conditions: concentration: 1 μM, replicates: in singlicate, n = 1
PRKCH = conditions: concentration: 1 μM, replicates: in singlicate, n = 1
[1] = concentration: 1 μM, replicates: in singlicate
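Note: KINOMEscan kinase panel screen.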

Row | SMILES | %Inh (PKMYT1) | %Inh (PKN1) | %Inh (PKN2) | %Inh (PLK1; [1]) | %Inh (PLK2) | %Inh (PLK3) | %Inh (PLK4) | %Inh (PRKCD) | %Inh (PRKCE) | %Inh (PRKCH) | %Inh (PKMYT1; 1 µM) | %Inh (PKN1; 1 µM) | %Inh (PKN2; 1 µM) | %Inh (PLK1; concentration: 1 μM, replicates: in singlicate, 1 µM) | %Inh (PLK2; 1 µM) | %Inh (PLK4; 1 µM) | %Inh (PRKCD; 1 µM) | %Inh (PRKCE; 1 µM) | %Inh (PRKCH; 1 µM) | %Inh (PLK1; 1 µM)
1 | Cc1ccc(NC(=O)c2ccnc(N3CCN(C)CC3)c2)cc1-c1ccc(C(=O)NCC2CC2)cc1 [GW775604] | 9% | 0% | 0% | 6% | 7% | 5% | 0% | 0% | 0% | 0% |  |  |  |  |  |  |  |  |  | 
2 | NS(=O)(=O)c1cccc(-c2ccc3ncc(N4CCOCC4)nc3c2)c1 [GSK1535721] | 1% | 0% | 0% | 0% | 0% | 5% | 15% | 4% | 1% | 8% |  |  |  |  |  |  |  |  |  | 
3 | COc1ccc(Nc2ncc(C#N)c(Nc3ccccc3C(N)=O)n2)cc1N1CCN(C)CC1.Cl [GSK1558669] | 41% | 83% | 78% | 100% | 100% | 100% | 99.8% | 94% | 94.4% | 86% |  |  |  |  |  |  |  |  |  | 
4 | O=c1cc(N2CCOCC2)nc2n(Cc3cccc(Cl)c3Cl)c(C3CC3)nn12 [GSK2358994] | 0% | 2% | 0% | 0% | 0% | 16% | 9% | 0% | 33% | 0% |  |  |  |  |  |  |  |  |  | 
5 | O=C(c1ccc(-c2cc(-c3c[nH]nc3-c3ccccn3)ccn2)cc1)N1CCOCC1 [GW812171] | 6% | 0% | 0% | 0% | 14% | 28% | 0% | 12% | 14% | 0% |  |  |  |  |  |  |  |  |  | 
6 | COc1ccc(S(=O)(=O)NC2CCN(c3cc(C)nc(Nc4cccc(C#N)c4)n3)CC2)cc1.O=C(O)C(F)(F)F [GSK1653539] | 0% | 0% | 0% | 0% | 0% | 0% | 0% | 0% | 0% | 11% |  |  |  |  |  |  |  |  |  | 
7 | Cc1nnc(-c2ccc(C)c(-c3ccc(C(=O)Nc4ccc(NS(C)(=O)=O)cc4)cc3)c2)o1 [GW702865] | 0% | 28% | 15% | 0% | 0% | 7% | 6% | 0% | 0% | 0% |  |  |  |  |  |  |  |  |  | 
8 | O=C(NCCCN1CCOCC1)c1cccc(Nc2nccc(Nc3ccc(Oc4ccccc4)cc3)n2)c1 [GW663929] | 0% | 16% | 0% | 0% | 0% | 4% | 17% | 0% | 4% | 0% |  |  |  |  |  |  |  |  |  | 
9 | c1ccc(-c2cc(-c3c[nH]nc3-c3ccccn3)ccn2)cc1 [GW576604] | 3% | 9% | 0% | 0% | 0% | 0% | 0% | 0% | 0% | 0% |  |  |  |  |  |  |  |  |  | 
10 | CN1c2ccc(NCc3ccc(F)cc3)cc2-c2c(cnn2C)S1(=O)=O | 0% | 0% | 0% | 2% | 0% | 0% | 0% | 0% | 23% | 0% |  |  |  |  |  |  |  |  |  | 
11 | CSc1ccc(-c2cc3ncnc(SCC(=O)O)c3s2)cc1 | 10% | 8% | 0% | 0% | 0% | 0% | 11% | 17% | 26% | 2% |  |  |  |  |  |  |  |  |  | 
12 | COc1cc2c(cc1OCCN1CCN(C)CC1)ncc1c3ccc(C#N)cc3[nH]c21 | 0% | 56% | 25% | 0% | 16% | 16% | 0% | 1% | 0% | 0% |  |  |  |  |  |  |  |  |  | 
13 | Nc1nc(-c2ccc3c(N)n[nH]c3c2)cc(N2CCCC2)n1 [GSK2227430] | 0% | 10% | 0% | 0% | 0% | 0% | 0% | 0% | 0% | 5% |  |  |  |  |  |  |  |  |  | 
14 | N#Cc1ccc(-c2cc(-c3c[nH]nc3-c3ccccn3)ccn2)cc1 [GW693028] | 1% | 0% | 0% | 0% | 0% | 0% | 0% | 0% | 16% | 18% |  |  |  |  |  |  |  |  |  | 
15 | COc1ccc(COc2cc(-n3cnc4ccccc43)sc2C(N)=O)cc1 [GSK1024304] | 0% | 0% | 0% | 97.4% | 90% | 86% | 4% | 4% | 0% | 0% |  |  |  |  |  |  |  |  |  | 
16 | Cc1c(Cn2c(C)nn3c(=O)cc(N4CCOC(C)C4)nc23)cccc1C(F)(F)F (stereo not shown) [GSK2344444] | 0% | 0% | 0% | 0% | 0% | 0% | 0% | 0% | 0% | 0% |  |  |  |  |  |  |  |  |  | 
17 | CC(C)Oc1ccc2c(-c3ccnc(Nc4ccc(N5CCN(C)CC5)cc4)n3)cnn2n1 [GW696155] | 0% | 31% | 4% | 25% | 62% | 95.9% | 96.8% | 0% | 28% | 0% |  |  |  |  |  |  |  |  |  | 

Row | SMILES | %Inh (PKMYT1) | %Inh (PKN1) | %Inh (PKN2) | %Inh (PLK1; [1]) | %Inh (PLK2) | %Inh (PLK3) | %Inh (PLK4) | %Inh (PRKCD) | %Inh (PRKCE) | %Inh (PRKCH) | %Inh (PKMYT1; 1 µM) | %Inh (PKN1; 1 µM) | %Inh (PKN2; 1 µM) | %Inh (PLK1; concentration: 1 μM, replicates: in singlicate, 1 µM) | %Inh (PLK2; 1 µM) | %Inh (PLK4; 1 µM) | %Inh (PRKCD; 1 µM) | %Inh (PRKCE; 1 µM) | %Inh (PRKCH; 1 µM) | %Inh (PLK1; 1 µM)
18 | Nc1nccc(-c2c(-c3ccc(F)cc3)ncn2C2CCN(CC(F)(F)F)CC2)n1 [SB-236560] | 20% | 0% | 0% | 0% | 0% | 0% | 17% | 0% | 19% | 0% |  |  |  |  |  |  |  |  |  | 
19 | O=C(NCCNc1ccnc(Nc2ccc(F)cc2)n1)c1cc2ccccc2s1 [GSK1379874] | 0% | 0% | 0% | 0% | 0% | 0% | 0% | 0% | 5% | 17% |  |  |  |  |  |  |  |  |  | 
20 | CN(C(=O)c1ccc(-c2cc(-c3c[nH]nc3-c3ccccn3)ccn2)cc1)C1CCOCC1 [GW810083] | 4% | 0% | 0% | 0% | 0% | 0% | 2% | 24% | 4% | 0% |  |  |  |  |  |  |  |  |  | 
21 | COc1ccc(Nc2nccc(N3CCC(NC(=O)Nc4cc(C)ccc4C)C3)n2)cc1 (stereo not shown) [GSK1379741] | 0% | 0% | 0% | 0% | 0% | 0% | 0% | 0% | 13% | 0% |  |  |  |  |  |  |  |  |  | 
22 | O=C(Nc1cccc(-c2nn3ncccc3c2-c2ccnc(Nc3cccc(C(F)(F)F)c3)n2)c1)c1c(F)cccc1F [GSK299495] | 9% | 0% | 0% | 0% | 0% | 2% | 0% | 0% | 14% | 16% |  |  |  |  |  |  |  |  |  | 
23 | Fc1ccc(-c2ncn(CCCN3CCOCC3)c2-c2ccccn2)cc1 [SB-211742] | 0% | 0% | 9% | 12% | 0% | 0% | 0% | 28% | 0% | 0% |  |  |  |  |  |  |  |  |  | 
24 | O=c1cc(N2CCOCC2)nc2n(Cc3cccc(F)c3)ccn12 [GSK2297430] | 0% | 20% | 0% | 1% | 0% | 0% | 0% | 2% | 3% | 31% |  |  |  |  |  |  |  |  |  | 
25 | CCCCCc1nc2c(N)ncnc2n1CCCCC [SKF-97255] | 0% | 0% | 0% | 19% | 18% | 27% | 25% | 18% | 0% | 7% |  |  |  |  |  |  |  |  |  | 
26 | O=c1cc(N2CCOCC2)nc2n(Cc3cccc4ccccc34)ccn12 [GSK2333389] | 4% | 15% | 0% | 0% | 0% | 0% | 0% | 0% | 0% | 0% |  |  |  |  |  |  |  |  |  | 
27 | c1ccc(-c2n[nH]cc2-c2ccnc3ccccc23)nc1 [GW271431] | 3% | 12% | 0% | 0% | 0% | 0% | 0% | 4% | 3% | 9% |  |  |  |  |  |  |  |  |  | 
28 | NS(=O)(=O)c1cccc(-c2ccc3nccc(-c4cccc(S(N)(=O)=O)c4)c3c2)c1 [GW867253] | 3% | 0% | 11% | 24% | 19% | 30% | 14% | 23% | 18% | 0% |  |  |  |  |  |  |  |  |  | 
29 | Cc1cn2c(=O)cc(N3CCOCC3)nc2n1Cc1cccc(Cl)c1Cl [GSK2334006] | 12% | 33% | 0% | 24% | 0% | 0% | 0% | 0% | 13% | 28% |  |  |  |  |  |  |  |  |  | 
30 | O=c1cc(N2CCOCC2)nc2n(Cc3cccc(C(F)(F)F)c3)ccn12 [GSK2297543] | 0% | 29% | 5% | 3% | 0% | 0% | 0% | 8% | 0% | 9% |  |  |  |  |  |  |  |  |  | 
31 | Cc1cccc(Cn2ccn3c(=O)cc(N4CCOCC4)nc23)c1 [GSK2297542] | 16% | 0% | 0% | 14% | 0% | 0% | 0% | 9% | 2% | 31% |  |  |  |  |  |  |  |  |  | 
32 | COc1ccc(CNC(=O)NC2CCN(c3ccnc(Nc4ccc(OC)cc4)n3)C2)cc1 (stereo not shown) [GSK1379727] | 2% | 0% | 0% | 0% | 0% | 0% | 0% | 0% | 15% | 17% |  |  |  |  |  |  |  |  |  | 
33 | NCCNS(=O)(=O)c1ccc(-c2ccnc3[nH]ccc23)cc1 [GSK977617] |  |  |  |  |  | 0% |  |  |  |  | 5% and 0% | 44% and 19% | 66% and 50% | 6% and 2% | 10% and 0% | 26% and 24% | 97.7% and 95.2% | 96.8% and 68% | 95% and 91% | 
34 | COc1cc2ncn(-c3cc(OCc4sccc4Cl)c(C(N)=O)s3)c2cc1OC [GSK448459] | 0% | 0% | 0% |  | 99.5% | 99.5% | 4% | 0% | 0% | 0% |  |  |  |  |  |  |  |  |  | 100%
